Results published in PubChem BioAssay (NCI).
About 83,000 compounds went through this panel and 20% of them were active in at least one assay; those are over-represented in the sample as a whole.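 In brief: 96-well plates, 48 h treatment, single concentration, percent growth endpoint.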 A number with no mark means an inactive call. The source made the active and inactive calls. How the source made its calls: active means growth percent below 10; inactive means the rest.

tested on: HL-60(TB) leukemia; test: NCI-60 one-dose screen, 48 h (100 = growth as untreated, 0 = no growth, -100 = all killed); conditions: 10 µM unless noted

Row | Structure (SMILES) | growth
1 | CC(=O)Nc1ccc(-c2cn(-c3cccc(C(=O)Nc4ccc(N5CCN(C)CC5)cc4)c3)nn2)cn1 | 64.6%
2 | Cc1ccc(C(=O)Nc2cccc(C(=O)NC(=S)Nc3ccc(S(N)(=O)=O)cc3)c2)cc1 | 84.7%
3 | C=C1CCC2C3(C)COC(c4ccccc4F)OC3CCC2(C)C1CC(O)C1=CCOC1=O (configuration not stated) | 70.5%
4 | O=c1[nH]c2ccc(Cl)cc2cc1CSc1nccc(-c2ccc(Cl)cc2)n1 | 102%
5 | O=C(CNc1nc(-c2ccccc2)cs1)Nc1ccc(Cl)cc1[N+](=O)[O-] | -15.1% (active)
6 | C=C1CC[C@@H]2[C@]3(C)COC(c4cn(-c5ccccc5)nc4-c4ccccc4)O[C@@H]3CC[C@@]2(C)[C@@H]1C/C=C1/C(=O)OC[C@H]1O (some centres not stated) | -33.7% (active)
7 | CC1(C)CC[C@]2(C(=O)Nc3ccccc3)CC[C@]3(C)C(=CCC4[C@@]5(C)C[C@@H](O)[C@H](O)[C@@](C)(CO)C5CC[C@]43C)C2C1 (some centres not stated) | 13.1%
8 | C#CCN(C)CCCOc1ccc(N(CC)C(=O)c2cc(C(C)C)c(O)cc2O)cc1Cl | -63.8% (active)
9 | Brc1ccc(N/N=C/c2c[nH]c3ccc(Br)cc23)nc1 | -17.2% (active)
10 | Cc1cn(-c2cc(NC(=O)c3ccc(C)c(-n4cc(-c5cnc6cccnn56)nn4)c3)cc(C(F)(F)F)c2)cn1 | 24.9%
11 | COc1cc(/C=C/C(=O)c2ccccc2)ccc1Oc1nc(Nc2ccc(F)cc2)nc(N(C)C)n1 | 20.5%
12 | COc1c(F)ccc(C(=O)Nc2ccc3nc(NC(=O)C4CCCN(S(=O)(=O)C5CC5)C4)sc3c2)c1F (configuration not stated) | 32.4%
13 | C/C(=N/O)c1ccc(NC(=O)CSc2nnc(-c3ccc(-c4nc5ccc(Cl)cc5[nH]4)cc3)o2)cc1 | 44%
14 | Cc1noc2c(Cc3ccccc3)nn(CC(=O)N/N=C/c3ccc(Cl)cc3)c(=O)c12 | 103%
15 | O=[N+]([O-])c1cccc(-c2nnc3c(/C=C/c4ccccc4O)nc4ccccc4n23)c1 | 52.5%
16 | COc1ccc(-c2ccc(SCC(=O)NCCc3ccc(S(N)(=O)=O)cc3)nn2)cc1 | 60.5%

Row | Structure (SMILES) | growth
17 | CCCn1c(=O)c2[nH]c(-c3ccc(OCc4nc5ccc(C#N)cc5[nH]4)cc3)nc2n(CCC)c1=O | 95.4%
18 | COc1cc(C2C(C(=O)OCc3ccccc3)=C(C)Nc3nc4ccccc4n32)cc(OC)c1OC (configuration not stated) | 16.1%
19 | O=C(/C=C/Nc1ccc(F)cc1F)c1ccc2c(c1)Nc1ccccc1S2 | 26.9%
20 | Cc1cccc(-c2ccccc2Oc2ccc3nnc(Cl)n3n2)c1 | 108%
21 | CCCSc1nnc(-c2sc3nc4ccccc4n3c2C)o1 | 94%
22 | CC1(C)[C@@H](NCO)CC[C@]2(C)[C@H]3C(=O)C=C4[C@@H]5C[C@](C)(CO)CC[C@]5(C)CC[C@@]4(C)[C@]3(C)CC[C@@H]12 | 58.2%
23 | COc1cc2c3c(n(CCCn4ccnc4)c(=O)c2cc1OC)-c1nc2c(cc1C3=O)OCO2 | 75.8%
24 | CC1(C)CC[C@]2(C(=O)O)CC[C@]3(C)C(=CCC4[C@@]5(C)C[C@@H](O)[C@@H]6OC(c7cccc(Br)c7)OC[C@@]6(C)C5CC[C@]43C)C2C1 (some centres not stated) | 7.87% (active)
25 | CCCCSc1nc(NCCc2c[nH]c3ccccc23)c(C#N)c(-c2ccc(F)cc2)n1 | 53.8%
26 | Brc1ccc(N/N=C/c2c[nH]c3ccccc23)nc1 | 13.2%
27 | O=C(/C=C/c1ccc(O)c(O)c1)NC1CCOC1O (configuration not stated) | 99.1%
28 | N#Cc1ccc(-c2nn(-c3ccc(C(=O)O)cc3)cc2CNc2cc(Cl)cc(C(F)(F)F)c2)cc1 | 7.71% (active)
29 | Cc1nn(-c2ccccc2)c2ncn(CC(=O)N/N=C/c3c[nH]c4ccccc34)c(=O)c12 | 83.8%
30 | COCOc1cc2oc(C(=O)N[C@@H](Cc3ccccc3)C(O)C(=O)NCc3ccccc3)c(C)c(=O)c2cc1OCOC (some centres not stated) | 96.5%
31 | CC(=O)OC[C@@]1(C)C2CC[C@]3(C)C(CC=C4C5CC(C)(C)CC[C@]5(C(=O)Nc5ccc(Br)cc5)CC[C@]43C)[C@@]2(C)C[C@@H](OC(C)=O)[C@@H]1OC(C)=O (some centres not stated) | 32.3%
32 | NS(=O)(=O)c1ccc(N=Nc2c(O)n(CC(=O)Nc3ccccc3Cl)c3ccccc23)cc1 | 45.8%
